A selection: hits, their analogues and other compounds. The true share with any hit is near 19%.
TDP1 cell noCPT = qHTS for Inhibitors of human tyrosyl-DNA phosphodiesterase 1 (TDP1): qHTS in cells in absence of CPT; DT40 Tdp1-/- hTDP1 cells, no CPT, ATP luminescence, 48 h; actives 15% (n = 420,000); Potency, µM (doses to about 46.2 µM), inactives show top-dose activity change, negative = growth inhibition, most hits filed as inhibitors; further: potency means the concentration at half of the fitted maximal effect; nearly all actives have a fitted effect of over 55% in size
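Chicken DT40 Tdp1-/- cells stably complemented with human TDP1 were seeded at 400 cells/well with DMSO in place of 20 nM camptothecin. After compound pinning, cells grew at least 48 hr at 37 °C; viability read by CellTiter-Glo luminescence.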
Giardia killer = Small Molecules that selectively kill Giardia lamblia: qHTS | Giardia lamblia trophozoite viability | activity change, % at 7.66 µM, hits read low | actives 0.15% (n = 340,000); in the data active means activity change below about -80%; inconclusive means between about -30% and that limit;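 further: parasites exposed to compound for two days anaerobically before the ATP read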
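Each well holds 100 Giardia trophozoites and compound. After two days (48 hrs) at 37 deg C in anaerobic conditions, ATP is quantified by luminescence.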
ELG1 repair inh = qHTS screen for small molecules that inhibit ELG1-dependent DNA repair in human embryonic kidney (HEK293T) cells expressing luciferase-tagged ELG1; HEK293T ELG1-luciferase reporter, luminescence, 16 h; DNA damage induced by 5-fluorouridine; Potency, µM (highest dose often 46.1 µM), for the others: at the top dose activity change, negative = inhibition, most hits filed as inhibitors; actives 2.3% (n = 330,000); further: potency means the concentration at half of the fitted maximal effect; nearly all actives have a fitted effect of over 55% in size
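Quantitative HTS, concentration-response format. 2,000 cells/well co-treated with 5-fluorouridine and compound, 16 hr in 5% CO2 at 37 °C; ONE-Glo luminescence read after 30 min.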
IL-1B inflam inh = qHTS for Inhibitors of Inflammasome Signaling: IL-1-beta AlphaLISA Primary Screen. THP-1 LPS/ATP IL-1B secretion, AlphaLISA, 16 h; stronger effect = lower value. activity change, % at 57.5 µM. actives 4.7% (n = 360,000); in the data active means activity change below about -50%; inconclusive means mostly about -30% to -49%
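THP-1 cells pretreated 1 hr with compounds (up to 57.5 uM final), then stimulated with LPS (250 ng/mL final) plus ATP (1.25 mM final); secreted IL-1B measured by AlphaLISA after 16 hr, decreased signal indicating inhibition.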
DT40 TDP1 CPT = qHTS for Inhibitors of human tyrosyl-DNA phosphodiesterase 1 (TDP1): qHTS in cells in presence of CPT | chicken DT40 Tdp1-/-;hTDP1 cells + 20 nM CPT, ATP luminescence, 48 h | Potency, µM (series often up to 46.2 µM), for inactives: at the top dose activity change, negative = growth inhibition, usual class: inhibitors | actives 12% (n = 420,000) | AID 686979, 2013; further: potency means the concentration at half of the fitted maximal effect; nearly all actives have a fitted effect of over 55% in size
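Cell growth measured by CellTiter-Glo luminescence after a minimum 48 h, 37 C compound exposure with 20 nM CPT in Tdp1-knockout DT40 cells stably expressing hTDP1, seeded 400/well; qHTS titration format.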
TDP1 inh = qHTS Assay for Inhibitors of Tyrosyl-DNA Phosphodiesterase (TDP1). recombinant TDP1, AlphaScreen DNA substrate cleavage. Potency, µM (doses to about 130 µM), without a hit: top-dose activity change, negative = inhibition, hits mostly inhibitors. actives 0.28% (n = 350,000); further: potency means the concentration at half of the fitted maximal effect; nearly all actives have a fitted effect of over 40% in size
Target sequence (Q9NUW8 whole entry, looked up): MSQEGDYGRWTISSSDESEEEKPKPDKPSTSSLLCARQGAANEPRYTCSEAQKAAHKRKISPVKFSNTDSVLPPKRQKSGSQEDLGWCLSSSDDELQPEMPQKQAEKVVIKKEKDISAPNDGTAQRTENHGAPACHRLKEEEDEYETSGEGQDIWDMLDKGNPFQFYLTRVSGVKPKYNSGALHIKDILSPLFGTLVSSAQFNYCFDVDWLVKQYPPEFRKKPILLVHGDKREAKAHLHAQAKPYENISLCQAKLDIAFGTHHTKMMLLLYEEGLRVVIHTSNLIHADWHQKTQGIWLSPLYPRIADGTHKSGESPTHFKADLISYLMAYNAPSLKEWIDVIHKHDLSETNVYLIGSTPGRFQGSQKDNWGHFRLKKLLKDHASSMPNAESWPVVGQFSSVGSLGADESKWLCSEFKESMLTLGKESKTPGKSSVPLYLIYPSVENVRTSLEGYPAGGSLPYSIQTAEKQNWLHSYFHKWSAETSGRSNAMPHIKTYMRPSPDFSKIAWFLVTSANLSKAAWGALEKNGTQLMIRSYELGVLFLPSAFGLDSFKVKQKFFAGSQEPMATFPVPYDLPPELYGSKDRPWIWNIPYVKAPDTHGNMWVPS
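Signal: AlphaScreen proximity between streptavidin donor and anti-FITC acceptor beads on intact substrate. Reaction: Tdp1 1 nM, substrate 15 nM final, 5 min RT after 15 min compound preincubation.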
Starred values were filed as active, the others as inactive; [ ] = dose if it differs, or a comment. Unless noted, the call rests on the fitted dose curve; in most records, active means well fitted curve in the direction sought with a large enough effect; inconclusive means small, poorly fitted or top-dose-only effect, or another doubt; inactive means no such curve, though single readings can be large; an effect the other way counts as inactive or inconclusive. On the % scale 0 is the no-effect control and ±100 the full control effect.

Screening Cc1c(C(=O)Nc2ccc(C(C)C)cc2)sc2nc3n(c(=O)c12)CCC3 returned TDP1 cell noCPT 20.6µM*, DT40 TDP1 CPT 16.4µM* and TDP1 inh 2.6%.
`N#C/C(=C\c1ccc(-c2ccc(F)cc2F)o1)c1nc2ccccc2[nH]1` gave TDP1 cell noCPT 13µM*, DT40 TDP1 CPT 23.1µM* and TDP1 inh -4.0%[12.3 µM].
COc1cccc(CN2CC(C(=O)N3CCN(C(C)C)CC3)CCC2=O)c1 (stereo unspecified) was read as TDP1 cell noCPT 18.3%, Giardia killer 38.6, ELG1 repair inh 8.2%, IL-1B inflam inh -1.1, DT40 TDP1 CPT 7.1% and TDP1 inh 1.7%.
For O=[N+]([O-])c1ccc(N/N=C/c2c[nH]c3ccccc23)cc1 the results were TDP1 cell noCPT 16.4µM*, Giardia killer 8.3, ELG1 repair inh inconclusive, IL-1B inflam inh -90.4*, DT40 TDP1 CPT inconclusive and TDP1 inh 6.2%.
For Cc1nccc(-c2cccc(NC(=O)Nc3ccc(Cl)cc3)c2)n1 the results were TDP1 cell noCPT inconclusive, Giardia killer -4.8, ELG1 repair inh -10.2%, IL-1B inflam inh -22.1, DT40 TDP1 CPT -15.7% and TDP1 inh 0.0%.
Screening CCOc1ccc(S(=O)(=O)N2CCN(C(=O)Cc3ccc(S(=O)(=O)N4CCOCC4)s3)CC2)cc1 returned TDP1 cell noCPT 23.1µM*, Giardia killer 15.7, ELG1 repair inh -12.8%, IL-1B inflam inh -13.4, DT40 TDP1 CPT inconclusive and TDP1 inh 2.1%.
Cc1cccc(OCCSc2nc3ncnc(N)c3[nH]2)c1 was read as TDP1 cell noCPT -27.3%, Giardia killer 17.4, ELG1 repair inh 5.3%, IL-1B inflam inh 5.5, DT40 TDP1 CPT inconclusive and TDP1 inh 6.2%.
Screening COc1ccccc1NC(=O)COc1ccccc1 returned TDP1 cell noCPT -20.7%, Giardia killer -11.9, ELG1 repair inh inconclusive, IL-1B inflam inh -10.5, DT40 TDP1 CPT -25.3% and TDP1 inh 0.0%.
`CCc1cccc(NC(=O)C2CCN(S(=O)(=O)c3cccc(-c4noc(C)n4)c3)CC2)c1` gave TDP1 cell noCPT 20.6µM*, DT40 TDP1 CPT inconclusive and TDP1 inh 2.5%.
C[C@@]12C(=O)Nc3cc(Cl)ccc3C(=O)N1[C@H]1c3cc(Cl)ccc3OC[C@@H]1[C@@H]2c1ccccc1 was read as TDP1 cell noCPT inconclusive, Giardia killer 7.4, ELG1 repair inh 0.8%, IL-1B inflam inh -12.5, DT40 TDP1 CPT 18.4µM* and TDP1 inh 1.4%.
Screening Cc1cc(C)cc(N2C(=O)N(CC(=O)c3ccc(Br)cc3)c3ccccc3S2(=O)=O)c1 returned TDP1 cell noCPT -18.3%, DT40 TDP1 CPT -4.2% and TDP1 inh 5.4%.
`COc1ccccc1CCNC(=O)CCc1c(C)c2cc3c(C)coc3c(C)c2oc1=O` gave TDP1 cell noCPT inconclusive, DT40 TDP1 CPT inconclusive and TDP1 inh 4.7%.
Cc1c(C(=O)Nc2ccc(C(C)C)cc2)sc2nc[nH]c(=O)c12 was read as TDP1 cell noCPT 18.4µM*, DT40 TDP1 CPT 20.6µM* and TDP1 inh 7.7%.
`CCc1ccccc1NC(=O)C1COc2ccccc2O1` (stereo unspecified) gave TDP1 cell noCPT -2.0%, Giardia killer 10.9, ELG1 repair inh inconclusive, IL-1B inflam inh -2.3 and DT40 TDP1 CPT 1.8%.
`Cc1cccc(CNS(=O)(=O)c2ccc(-c3coc(C)n3)cc2)c1` gave TDP1 cell noCPT inconclusive, DT40 TDP1 CPT -25.1% and TDP1 inh 4.4%.

Assay outcomes deposited in PubChem BioAssay by National Center for Advancing Translational Sciences (NCATS).
